Where a name gives a salt, the structure may show the parent alone. ± gives the standard deviation of the averaged measurements. In all, about 1,900 compounds were measured (“normalised cell viability (NPI; 0 = phenylarsine oxide control, 1 = DMSO control)”: median about 1, lowest 2% from about 0.039 on). The list comes from a sample in which the lowest values are over-represented; it also holds similar structures and randomly drawn compounds.
Test system: NCI-H1944
Assay: normalised cell viability (NPI; 0 = phenylarsine oxide control, 1 = DMSO control) (fraction of DMSO control); NCI-H1944 is a non-small cell lung cancer line; higher = more viable cells (less compound toxicity)
Details: 6 days
[1] = glucocorticoid arm: hydrocortisone 2.75 uM co-treatment, compound 1 µM
[2] = glucocorticoid arm: hydrocortisone 2.75 uM co-treatment, compound 5 µM
[3] = glucocorticoid arm: hydrocortisone 2.75 uM pre-treated 2 days and continued, compound 1 µM
[4] = glucocorticoid arm: hydrocortisone 2.75 uM pre-treated 2 days and continued, compound 5 µM
[5] = glucocorticoid arm: vehicle, compound 1 µM
[6] = glucocorticoid arm: vehicle, compound 5 µM
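Also: CTB read-out in 384-well plates, triplicate wells, NPI normalised per plate against 1 µM phenylarsine oxide (0) and 0.1% DMSO (1) controls.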

Row | SMILES | normalised cell viability [1] | normalised cell viability [2] | normalised cell viability [3] | normalised cell viability [4] | normalised cell viability [5] | normalised cell viability [6]
1 | N[C@@H](CCC(=O)N[C@@H](CSN=O)C(=O)NCC(=O)O)C(=O)O [S-Nitrosoglutathione] | 1.003 ± 0.0058 | 1.02 ± 0.025 | 1.02 | 1.04 ± 0.064 | 0.9933 ± 0.0035 | 1 ± 0.014
2 | c1ccc2c(c1)CC(N1CCN(c3cccc4c3OCCO4)CC1)C2 | 0.988 ± 0.019 | 0.9857 ± 0.0084 | 0.995 ± 0.015 | 1.03 ± 0.081 | 1.003 ± 0.0058 | 1.02 ± 0.011
3 | Nc1nccc2c1ncn2[C@@H]1O[C@H](CO)[C@@H](O)[C@H]1O [3-deazaadenosine] | 0.989 ± 0.0099 | 0.973 ± 0.025 | 0.996 ± 0.012 | 0.981 ± 0.011 | 0.9687 ± 0.0035 | 0.968 ± 0.0062
4 | O=C(c1ccc(Nc2nccc(-c3cc4ccccc4s3)n2)cc1)N1CCC(N2CCCC2)CC1 [IKK-16 (IKK Inhibitor VII)] | 0.901 ± 0.0072 | 0.626 ± 0.03 | 0.913 ± 0.015 | 0.837 ± 0.021 | 0.9453 ± 0.0065 | 0.0503 ± 0.008
5 | CNCC[C@H](Oc1cccc2ccccc12)c1cccs1 [Duloxetine HCl] | 0.9993 ± 0.0011 | 0.9847 ± 0.0032 | 1.01 ± 0.018 | 0.98 ± 0.015 | 0.999 ± 0.0095 | 0.9923 ± 0.0083
6 | C[n+]1cc2c3c(ccc2c2ccc4cc5c(cc4c21)OCO5)OCO3 [Sanguinarine chloride] | 1.04 ± 0.011 | -0.0014 ± 0.001 | 0.903 ± 0.2 | -0.00109 ± 0.00052 | 0.983 ± 0.037 | -0.000203 ± 0.00043
7 | Cc1ccccc1CNc1ncnc2c1ncn2[C@@H]1O[C@H](CO)[C@@H](O)[C@H]1O [Metrifudil] | 1.01 ± 0.011 | 1.03 ± 0.017 | 1.02 | 1.04 ± 0.071 | 0.996 ± 0.004 | 1.001 ± 0.0085
8 | O=C(O)C1CCNCC1 [Isonipecotic acid] | 1.003 ± 0.0058 | 1.02 ± 0.017 | 1.01 ± 0.018 | 1.04 ± 0.07 | 0.9937 ± 0.0015 | 1.001 ± 0.0078
9 | Cc1ccccc1/C=C/C1=NCCN1 [Metrazoline oxalate] | 0.9993 ± 0.0011 | 1.002 ± 0.0072 | 1.01 | 0.987 ± 0.017 | 0.995 ± 0.007 | 1.002 ± 0.0076
10 | CN(N=O)C(=O)N[C@@H]1[C@@H](O)[C@H](O)[C@@H](CO)O[C@@H]1O [Streptozocin] | 1 ± 0.014 | 1.03 ± 0.015 | 1.001 ± 0.0081 | 1.04 ± 0.01 | 0.9943 ± 0.0051 | 1
11 | CC(C)[C@H]1c2ccc(F)cc2CC[C@@]1(CCN(C)CCCc1nc2ccccc2[nH]1)OC(=O)C1CC1 | 0.9943 ± 0.0051 | -0.000718 ± 0.00075 | 1.013 ± 0.0058 | 1.08 ± 0.035 | 0.989 ± 0.0095 | -6.33e-05 ± 0.0017
12 | COCC(=O)O[C@]1(CCN(C)CCCc2nc3ccccc3[nH]2)CCc2cc(F)ccc2[C@@H]1C(C)C [Mibefradil dihydrochloride] | 0.977 ± 0.011 | 0.0303 ± 0.012 | 1 ± 0.015 | 0.827 ± 0.24 | 0.9887 ± 0.0031 | 0.00844 ± 0.014
13 | CCOc1ccc(Cc2cc([C@@H]3O[C@H](CO)[C@@H](O)[C@H](O)[C@H]3O)ccc2Cl)cc1 [Dapagliflozin] | 1.01 ± 0.016 | 1.02 ± 0.026 | 1.02 ± 0.015 | 1.04 ± 0.017 | 1.001 ± 0.0081 | 1 ± 0.011
14 | CNC(=O)[C@H]1O[C@@H](n2cnc3c(N)ncnc32)[C@H](O)[C@@H]1O [5'-N-Methyl carboxamidoadenosine] | 0.982 ± 0.02 | 0.972 ± 0.015 | 0.988 ± 0.013 | 0.961 ± 0.0028 | 0.9893 ± 0.0078 | 0.976 ± 0.0053
15 | O=C(O)/C(=C\c1c(C(=O)O)[nH]c2cc(Cl)cc(Cl)c12)c1ccccc1 | 1.02 ± 0.015 | 1.06 ± 0.017 | 1.017 ± 0.0058 | 1.08 ± 0.081 | 0.995 ± 0.002 | 1.013 ± 0.0058
16 | C/C=C1\NC(=O)[C@H]2CSSCC/C=C/[C@H](CC(=O)N[C@H](C(C)C)C(=O)N2)OC(=O)[C@H](C(C)C)NC1=O [Romidepsin] | 1.005 ± 0.0092 | 1.02 ± 0.011 | 1.007 ± 0.0058 | 1.02 ± 0.015 | 0.9903 ± 0.0045 | 0.979 ± 0.019
17 | C/C=C1\NC(=O)[C@H]2CSSCC/C=C/[C@H](CC(=O)N[C@H](C(C)C)C(=O)N2)OC(=O)[C@H](C(C)C)NC1=O [Depsipeptide] | 6.37e-05 ± 0.001 | 1.05 ± 0.02 | 0.00143 ± 0.00036 | 1.027 ± 0.0058 | 0.00028 ± 0.00044 | 1.01
18 | C/C=C1\NC(=O)[C@H]2CSSCC/C=C/[C@H](CC(=O)N[C@H](C(C)C)C(=O)N2)OC(=O)[C@H](C(C)C)NC1=O [Romidepsin (FK228, Depsipeptide)] | 0.00704 ± 0.0021 | 0.000455 ± 0.00053 | 0.00593 ± 0.0021 | 0.000393 ± 0.00068 | 0.00559 ± 0.0012 | 2.1e-05 ± 0.00023
19 | O=C(O)C1CCCNC1 (racemic) [(±)-Nipecotic acid] | 0.9947 ± 0.005 | 1.01 ± 0.014 | 1.02 ± 0.059 | 1.02 ± 0.021 | 1 ± 0.01 | 1.013 ± 0.0058
20 | CN(C)CCSSCCNC(=O)C1CCN(C(=O)CSc2ccc(Cl)cc2)CC1 | 1.01 ± 0.01 | 1.04 ± 0.015 | 1.027 ± 0.0058 | 1.05 ± 0.01 | 0.9967 ± 0.0035 | 0.9967 ± 0.0042
21 | N[C@@H](Cc1c[nH]cn1)C(=O)O [L-Histidine hydrochloride] | 1.017 ± 0.0058 | 0.996 ± 0.012 | 1 ± 0.014 | 1.02 ± 0.01 | 0.9973 ± 0.0038 | 0.9973 ± 0.0046
22 | O=C(O)c1ccnc(C(=O)O)c1 [2,4-Pyridinedicarboxylic Acid] | 1 ± 0.022 | 0.999 ± 0.045 | 0.996 ± 0.021 | 1.01 ± 0.024 | 0.996 ± 0.015 | 0.999 ± 0.015
23 | CN=c1nc(-c2ccccc2)n(-c2ccccc2)s1 | 1.003 ± 0.0058 | 1.04 ± 0.031 | 0.832 ± 0.33 | 1.02 ± 0.01 | 1.01 | 1.017 ± 0.0058

Source: the supplement of paper PMC8285479
